Source: PubChem (several laboratories)
Most compounds without a hit are left out; they make up all but 4.7% or so of the library.
tim10-1 inh – tim10-1 yeast growth inhibition; inhibition, % at 20 µM; AID 463190; actives 2.2% (n = 330,000); S. cerevisiae tim10-1 ts strain growth, BacTiter-Glo, 24 h;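 active = inhibition of at least 40%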;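 note: mutant grown at 25 °C; 0% = DMSO wells with yeast and 100% = wells holding no yeast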
tim23-1 inh – inhibits growth of tim23-1 mutant yeast | S. cerevisiae tim23-1 growth, BacTiter-Glo luminescence, 24 h | actives 1.3% (n = 330,000) | inhibition, % at 20 µM | AID 463212;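 active = growth inhibition of the mutant yeast at or above 50%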;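 note: temperature-sensitive mutant grown at 25 °C; plate controls were DMSO-treated mutant yeast for no effect and medium wells lacking yeast for full effect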
Calb FLC – affects C. albicans growth with fluconazole. actives 0.57% (n = 300,000). C. albicans CaCi-2 (fluconazole-resistant clinical isolate) + fluconazole, Alamar Blue growth, 48 h. growth inhibition, % (test concentration not listed);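 active = growth inhibition above about 58% in most replicates, limit read from the data, passing the limit was not always enough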;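 note: all wells also contain fluconazole at 8 µg/ml as a sub-toxic cotreatment; 0% = median of DMSO wells and 100% = median of geldanamycin control wells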
SKKanGAS inh – inhibitors of SKKanGAS S. pyogenes growth in kanamycin (SK-promoter or general growth effect). BacTiter-Glo, 6 h. inhibition, % at 7.5 µM. actives 1.3% (n = 300,000). AID 1662;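 active = mean replicate score, as percent of positive control median, at least 50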;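 note: strain carries kanamycin resistance gene driven by streptokinase promoter and grows in 40 µg/ml kanamycin; loss of luminescence reflects streptokinase promoter inhibition or plain growth inhibition; 0% = median of DMSO wells and 100% = positive control at its reference dose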
PfHsp90 set2 – reduces growth (ATP signal) of yeast expressing P. falciparum Hsp90. actives 0.32% (n = 310,000). S. cerevisiae expressing PfHsp90, BacTiter-Glo ATP, 48 h; yeast lacking PDR1 and PDR3 efflux regulators. AID 504621. inhibition, % at 9.4 µM;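 active = every replicate shows inhibition above about 80%, whatever the replicate mean, limit read from the data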;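 note: 0% = DMSO neutral controls and 100% = 20 µM radicicol positive controls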
TIM10 inh – growth inhibitors of TIM10 yeast strain | S. cerevisiae TIM10 strain growth, BacTiter-Glo luminescence, 24 h | inhibition, % at 10 µM | actives 1.4% (n = 330,000);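 active = inhibition of 40% or more at the single tested concentration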;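 note: wild-type TIM10 isogenic control strain grown at permissive 25 °C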
TIM10 conf – TIM10 yeast growth inhibition, confirmed; shares compounds with TIM10 inh; S. cerevisiae tim10 strain growth, BacTiter-Glo luminescence, 24 h; inhibition, % at 10 µM; actives 63% (n = 4,600); AID 463215;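 active = inhibition of yeast growth at or above a set limit in either of two replicates at 10 µM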;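 note: this counterscreen used the strain with wild-type TIM10; 0% = yeast with DMSO and 100% = medium wells lacking yeast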
The depositor's hits bear a star; · = no result given.

SMILES	tim10-1 inh	tim23-1 inh	Calb FLC	SKKanGAS inh	PfHsp90 set2	TIM10 inh	TIM10 conf
CC1C/C(=N/NC(=O)c2ccc(CSc3nc4ccccc4[nH]3)cc2)CC(C)(C)C1 (stereo not drawn)	5	18	-2	10	31	11	·
COc1cc(NC(=O)c2ccccc2)cc(OC)c1	23	43	8	6	-4	68*	46*
CCOC(=O)c1c(C)[nH]c(C(=O)COC(=O)CNS(=O)(=O)c2ccc(C)cc2)c1C	4	9	·	·	-22	71*	7
Cc1ccc(N(O)C(=O)NCCCCNC(=O)N(O)c2ccc(C)cc2)cc1	-5	-3	-2	3	9	-18	·
Clc1ccc(-c2n[nH]c3c2CCCC3)cc1	24	42	16	-6	-14	41*	34*
CN(C)CCCn1c(SCC(=O)Nc2nc(-c3cccc(Br)c3)cs2)nc2ccccc2c1=O	23	-10	-4	97*	-22	43*	25
NNc1nc(Nc2ccccc2)nc(N2CCCCC2)n1	32	37	35	26	3	41*	6
CN(C)CCCNc1cc(C(C)(C)C)nc2c(-c3ccc(Cl)cc3)cnn12	-15	-17	95*	75*	27	55*	60*
CC1=CC(C)(C)N(C(=O)c2ccccc2)c2ccc(C)cc21	26	-6	-6	63*	-1	46*	-9
CC(C)C(NC(=O)c1ccc(Cl)c([N+](=O)[O-])c1)C(=O)NCc1ccccn1 (stereo not drawn)	-14	3	·	·	-16	2	·
O=C(Nc1ccc2c(c1)CCC2)c1cc2ccccc2o1	20	44	4	-7	15	56*	-18
COc1ccc(Sc2cc(C(F)(F)F)nc(-c3ccccn3)n2)cc1	37	34	34	21	-12	45*	31*
CCOc1cc(/C=C/C(=O)N(CC)CC(=O)NCc2cccs2)cc(Cl)c1OC	21	24	1	-6	10	5	·
COc1cccc2c1OCC([C@@H]1C[C@H]3CN(Cc4cccc(Cl)c4)C(=O)[C@]34CCCN14)=C2	9	21	10	5	-9	-1	·
CCOC(=O)c1cc2c(ccc3ccccc32)oc1=O	22	26	2	-1	-19	47*	49*
Cc1ccc(S(=O)(=O)NC(Cc2ccccc2)C(=O)NN)cc1 (stereo not drawn)	12	2	-36	-15	5	4	·
Cc1[nH]c2ccccc2c1C(=O)COC(=O)c1ccc([N+](=O)[O-])s1	-18	27	18	51*	13	71*	83*
CCn1cc(C(=O)N[C@@H](CCSC)C(=O)NC(C)(C)CO)c(=O)c2cc3c(cc21)OCO3	-15	0	-9	4	16	10	·
COc1ccc2c(c1)C(c1ccccc1)=NNC(c1ccco1)=N2	5	32	-16	7	10	9	·
CCn1cc(CNC(=O)c2cccc([N+](=O)[O-])c2)c(C)n1	15	6	2	-7	-1	-19	·
O=C(Oc1ccc(C(=S)N2CCOCC2)cc1Br)c1cc(Cl)ccc1Cl	32	24	32	37	·	47*	15
Cc1nc2c(C)cccn2c(=O)c1NC(=O)c1ccco1	4	8	1	39	4	7	·
Fc1ccccc1/C=N/n1cc(-c2ccccc2)[nH]c1=S	38	22	21	-15	-19	45*	47*
N#C/C(=N\Nc1cc(Cl)cc(Cl)c1)c1nnc2n1CCCCC2	35	13	2	-2	·	41*	28
CCCCOc1cccc(/C=N/NC(=O)c2csc(C)c2C)c1	32	17	3	9	-15	48*	27
SMILES	tim10-1 inh	tim23-1 inh	Calb FLC	SKKanGAS inh	PfHsp90 set2	TIM10 inh	TIM10 conf
CC(NC(=S)Nc1cccc(C(F)(F)F)c1)C(C)(C)C (stereo not drawn)	36	34	5	10	·	45*	26
C[C@H](CO)N1C[C@H](C)[C@@H](CN(C)Cc2ccncc2)Oc2c(NS(=O)(=O)c3ccc(F)cc3)cccc2C1=O	-12	-5	·	·	15	3	·
CCOc1ccccc1OCCCC(=O)NNC(=O)c1cc(C)oc1C	-10	-3	·	·	2	-9	·
Nn1cnc2scc(-c3cccs3)c2c1=O	-10	3	-18	6	5	-2	·
O=C(Nc1ccc2c(c1)nc1n2CCOC1)c1ccco1	14	31	-12	-3	-8	47*	15
C#C[C@]1(OC(C)=O)CCC2C3CCC4=CC(=O)CC[C@@H]4C3CC[C@@]21C (stereo partly drawn)	10	31	·	-1	-53	-9	·
CCN1/C(=C/c2ccc3cc(C)ccc3[n+]2CC)Sc2cc(C)c(C)cc21	-10	-4	·	·	101*	52*	79*
COc1ccc(/C=N/NC(=O)c2cccc(NC(C)=O)c2)c(C(=O)O)c1OC	-12	13	4	1	-3	7	·
COc1cccc(OCC(=O)Nc2ccccc2C(=O)Nc2ccc(C(=O)O)cc2)c1	11	1	17	4	-38	4	·
O=C(NCc1cn(-c2ccccc2)nc1-c1ccc(F)cc1)c1cccc([N+](=O)[O-])c1	33	6	12	2	-4	41*	21
FC(F)Oc1ccc(NC(=S)NC23CC4CC(CC(C4)C2)C3)cc1	17	44	-7	25	-2	52*	35*
CCN(C(=O)Cn1nc(C)c([N+](=O)[O-])c1C)C1CCS(=O)(=O)C1 (stereo not drawn)	-3	-8	-6	0	-10	4	·
Cc1nc(NC(=O)c2c(-c3ccccc3Cl)noc2C)sc1C	18	38	-14	1	14	14	·
c1ccc2c(c1)OC(CCCN1CCCCC1)c1ccccc1S2 (stereo not drawn)	18	-18	8	-3	2	6	·
N#C/C(=C\c1ccc(C#N)cc1)C(=O)N1CCCC1	38	47	4	-3	·	50*	34*
COc1ccc(Oc2nc(-c3ccccn3)nc3ccccc23)cc1	13	45	-6	80*	·	41*	34*
COc1cccc(NC(=O)NNC(=O)CCc2ccc(O)c(O)c2)c1	-15	0	-28	3	4	5	·
c1ccc(Cc2nn3c(C4COc5ccccc5O4)nnc3s2)cc1 (stereo not drawn)	-19	41	14	-4	-15	10	·
Nc1ccc(C(=O)Nc2ccccc2C(=O)O)cc1	16	17	-2	7	·	14	·
Cc1cc(Br)ccc1NC(=O)CN(C)Cc1cccs1	2	19	-8	-1	-3	-13	·
COc1ccc(NC(=O)Nc2ccc3c(c2)CCC3)cc1	-2	-4	3	-1	-23	1	·
Cc1ccc2oc(=O)c3cc(C(=O)NCCCN4CCc5ccccc5C4)sc3c2c1	33	39	0	15	5	55*	28
CCCOc1ncnc2c1[nH]c1ccccc12	2	34	9	-4	32	48*	31*
